FH mod: Identification of activators of human fumarate hydratase by quantitative high-throughput screening; Fumarate hydratase, mitochondrial (Homo sapiens), P07954; FH coupled MDH/diaphorase resazurin fluorescence, 15 min; Potency, µM (doses to about 79.9 µM), without a hit: at the top dose activity change, negative = inhibition, usual class: inhibitors; hit rate 0.22% among 54,000; note: potency is the fitted concentration of half-maximal effect; % is set by controls: 0 for no effect and ±100 for the full control effect; the screen sought activators but most active calls are inhibition curves; nearly all actives have a fitted effect of over 45% in size
Target sequence (P07954 whole entry, looked up): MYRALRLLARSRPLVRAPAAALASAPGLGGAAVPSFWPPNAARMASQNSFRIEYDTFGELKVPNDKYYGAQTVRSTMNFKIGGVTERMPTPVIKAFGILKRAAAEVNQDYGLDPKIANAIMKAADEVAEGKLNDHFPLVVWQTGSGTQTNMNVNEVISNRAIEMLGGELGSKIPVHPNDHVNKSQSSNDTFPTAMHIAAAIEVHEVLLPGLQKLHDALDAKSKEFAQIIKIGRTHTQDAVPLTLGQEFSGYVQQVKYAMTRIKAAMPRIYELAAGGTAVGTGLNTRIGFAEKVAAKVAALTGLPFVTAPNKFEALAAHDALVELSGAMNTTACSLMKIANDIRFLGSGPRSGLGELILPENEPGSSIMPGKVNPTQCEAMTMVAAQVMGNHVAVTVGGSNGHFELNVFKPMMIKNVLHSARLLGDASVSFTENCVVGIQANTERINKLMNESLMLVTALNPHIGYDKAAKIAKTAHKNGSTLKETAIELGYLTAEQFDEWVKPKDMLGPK
GALC G270D up: enhancers of human galactocerebrosidase G270D mutant activity in cells. P54803. Potency, µM (series often up to 57.5 µM), most hits filed as activators. hit rate 0.1% among 45,000. 145M-Twi-hGALC-G270D cells (Twitcher mouse brain line with human GALC G270D), HMU-beta-Gal fluorescence, 48 h; note: potency is the fitted concentration of half-maximal effect; 0% is about no effect; nearly all actives have a fitted effect of over 65% in size
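Fluorogenic HMU-b-Gal hydrolysis (0.1 mM final, pH 5.2 citrate-phosphate with 1 mg/mL sodium taurocholate; carbonate stop buffer) measures mutant GALC activity after compound treatment of live 145M-Twi Twitcher brain cells stably carrying human GALC-G270D, with wild-type GALC line alongside; activation sought.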
OvCa metastasis: inhibitors of ovarian cancer cell adhesion and invasion in omental model; Potency, µM (series often up to 45.8 µM), without a hit: at the top dose activity change, negative = inhibition, most hits filed as inhibitors; AID 1963576; hit rate 0.1% among 46,000; SKOV3ip1-GFP adhesion/invasion on 3D omental model, fluorescence;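 note: potency is the fitted concentration of half-maximal effect; plate controls were DMSO wells for no effect and tomatine positive control wells for full effect; nearly all actives have a fitted effect of over 65% in size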
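qHTS, 4-pt dose (0.36-46 umol/L); SKOV3ip1-GFP, 1,200 cells/well, no FBS; primary omental fibroblast/mesothelial co-culture 48 h pre-grown; 2 h RT + 16 h 37 C; PBS wash, 4% PFA; GFP count 488/509 nm.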
GPR32 ag: GPR32 (DRV1) agonism, beta-arrestin recruitment; O75388; CHO-K1 GPR32 beta-arrestin PathHunter luminescence, 90 min; zero percent set by DMSO-only wells; activation, % at 76.9 µM; hit rate 2.5% among 48,000; AID 1346428;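 active = activation of at least 60% and not above a set upper limit, about 1 call in 100 departs from these limits; inconclusive = activation of 40% to 60%, or above that upper limit; inactive = activation under 40%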; note: 0% is about no effect
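Agonism was scored by beta-Gal fragment complementation (chemiluminescent read, 1 h detection at ambient temperature) reporting beta-arrestin binding to GPR32 in engineered CHO-K1 cells. Compound treatment lasted 90 min at 37 C, normalized to a DMSO basal control.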
Starred values were filed as active, the others as inactive; ! = repeats disagree; [ ] = another dose, or the depositor's remark. Most compounds without a hit are left out; they make up all but 2.9% or so of the library. Unless noted, calls come from the whole dose curve; as a rule, active = well fitted curve in the direction sought with a large enough effect; inconclusive = small, poorly fitted or top-dose-only effect, or another doubt; inactive = no such curve, though single readings can be large; an effect the other way counts as inactive or inconclusive.

`O=C(Nc1cc(Cl)cc(Cl)c1)c1ccc(F)c(S(=O)(=O)NC2CCCCC2)c1` gave FH mod -21%, GALC G270D up inactive, OvCa metastasis -8% and GPR32 ag 69*.
Screening O=C1c2ccccc2CCc2ccccc21 returned FH mod -2%[53.3 µM], GALC G270D up inactive and GPR32 ag 11.
For COc1cccc(C(=O)NCCc2csc3nc(-c4ccccc4F)nn23)c1OC the results were FH mod -7%, GALC G270D up inactive, OvCa metastasis 6% and GPR32 ag 68*.
COc1ccc(OCC(=O)Nc2cc(-c3cccc(Cl)c3)nn2-c2ccccc2)cc1 was read as FH mod -5%, GALC G270D up inactive, OvCa metastasis 0% and GPR32 ag 100*.
O=C(c1ccc2c(c1)CCN2S(=O)(=O)c1ccccc1)N1CCN(c2cccc(Cl)c2)CC1 was read as FH mod -20%, GALC G270D up inactive, OvCa metastasis 5% and GPR32 ag -16.
`C=C1[C@@H]2[C@H]3OC(=O)C(=C)[C@@H]3CC[C@@](C)(O)[C@@H]2C[C@@H]1O[C@@H]1O[C@H](CO)[C@@H](O)[C@H](O)[C@H]1O` gave FH mod 0%[53.3 µM].
CC(C)(C)C(=O)CN1C(=O)[C@H](NC(=O)Nc2cccc(C(=O)O)c2)CN(C2CCCCC2)c2ccccc21 was read as FH mod -4%.
`CN(C)CC1CCn2cc(c3ccccc32)C2=C(C(=O)NC2=O)c2cn(c3ccccc23)CCO1` (configuration not stated) gave FH mod 0%.
CC(C)=CCC[C@](C)(O[C@@H]1O[C@H](CO[C@@H]2OC[C@@H](O)[C@H](O)[C@H]2O)[C@@H](O)[C@H](O)[C@H]1O)[C@H]1CC[C@]2(C)[C@@H]1[C@H](O)C[C@@H]1[C@@]3(C)CC[C@H](O[C@@H]4O[C@H](CO)[C@@H](O)[C@H](O)[C@H]4O[C@@H]4O[C@H](CO)[C@@H](O)[C@H](O)[C@H]4O)C(C)(C)[C@@H]3CC[C@]12C was read as FH mod 3%[53.3 µM].
N[C@@H](CC(=O)N1CCn2c(nnc2C(F)(F)F)C1)Cc1[nH]nc2c(F)c(F)ccc12 was read as FH mod 6%.
For Cc1cc(O)c(C)c(C)c1O the results were FH mod 3%[53.3 µM], GALC G270D up inactive and GPR32 ag -11.
Screening Cc1cccc(NC(=O)Nc2ccc(F)cc2)n1 returned FH mod -9%, GALC G270D up inactive, OvCa metastasis 2% and GPR32 ag -11.
For Cc1ccc2c(CNCCc3ccccc3)c(C(=O)O)n(Cc3ccccc3C)c2c1 the results were FH mod -21%, GALC G270D up inactive, OvCa metastasis -9% and GPR32 ag 66*.
For CCOC(=O)c1cccc(NC(=O)CN2C(=O)c3ccccc3Sc3ncccc32)c1 the results were FH mod -38%, GALC G270D up inactive, OvCa metastasis 29% and GPR32 ag 72*.
Cc1cc2[nH]c(=O)c(=O)[nH]c2cc1S(=O)(=O)N1CCN(c2ccccc2F)CC1 was read as FH mod -12%, GALC G270D up inactive, OvCa metastasis -6% and GPR32 ag 70*.
Screening O=C(Cn1c(SCC(=O)Nc2ccc(F)cc2)nc2ccccc21)NCc1ccccc1Cl returned FH mod 6%, GALC G270D up inactive, OvCa metastasis -12% and GPR32 ag 70*.
Screening c1ccc2c(c1)CCc1ccccc1N2 returned FH mod inconclusive, GALC G270D up inactive and GPR32 ag 119*.
CC(C)c1ccc(-c2cc(=O)c3ccccc3o2)cc1 was read as FH mod -8%.
Screening COc1ccc(CNC(=O)c2ccc(CS(=O)(=O)c3ccc(OC)cc3)o2)cc1 returned FH mod -10%, GALC G270D up inactive, OvCa metastasis inactive and GPR32 ag -10.
For CCc1ccc(/C=C2/SC(=S)NC2=O)cc1 the results were FH mod 16µM* and GPR32 ag 7.
COC(=O)c1ccccc1NC(=O)[C@H]1O[C@@H]2OC(C)(C)O[C@@H]2[C@H]2OC(C)(C)O[C@H]21 was read as FH mod 9%, GALC G270D up inactive, OvCa metastasis inactive and GPR32 ag -37.
`COc1ccc(CCNC(=O)CSc2cn(CCNC(=O)c3cccc(C(F)(F)F)c3)c3ccccc23)cc1OC` gave FH mod -22%, GALC G270D up inactive, OvCa metastasis 6% and GPR32 ag 104*.
COc1ccc(Cn2c(C(=O)O)c(CNCCc3ccco3)c3ccc(C)cc32)cc1 was read as FH mod -19%, GALC G270D up inactive, OvCa metastasis inactive and GPR32 ag 104*.
`COc1ccc(NC(=O)c2ccc(NC(=O)CCS(=O)(=O)c3cccs3)cc2)cc1Cl` gave FH mod -6%, GALC G270D up inactive, OvCa metastasis -1% and GPR32 ag inconclusive.
Cc1c(-c2ccc(Cl)cc2)c(=O)oc2c(CN3CCOCC3)c(O)ccc12 was read as FH mod -10%, GALC G270D up inactive, OvCa metastasis 17% and GPR32 ag -1.
`CC(C)c1ccc(S(=O)(=O)c2cnc(SCC(=O)Nc3cccc(C(F)(F)F)c3)nc2N)cc1` gave FH mod inconclusive, GALC G270D up inactive, OvCa metastasis 2% and GPR32 ag 76*.
Screening COc1ccccc1-c1nnc(SCC(=O)c2ccc(F)cc2)n1-c1ccccc1 returned FH mod -21%, GALC G270D up inactive, OvCa metastasis -14% and GPR32 ag 70*.
C=Cc1ccc(Cn2c(C(=O)O)c(CNCCc3ccco3)c3ccc(C)cc32)cc1 was read as FH mod -12%, GALC G270D up inactive, OvCa metastasis inactive and GPR32 ag 88*.
Oc1cccc(Nc2ccnc3cc(-c4cccc(CN5CCOCC5)c4)sc23)c1 was read as FH mod -24%.
`C#C[C@]1(OC(C)=O)CC[C@H]2[C@@H]3CCC4=C/C(=N/O)CC[C@@H]4[C@H]3CC[C@@]21CC` gave FH mod -27%[53.3 µM], GALC G270D up inactive and GPR32 ag 31.
Cc1ncc(CCCN(C)C)cc1Nc1ncc2c(n1)-c1ccc(C(F)(F)F)cc1NC(=S)C2 was read as FH mod 23%.
For CC(C)C(C)C(O)C1CC23CC(=O)C4(O)C(=C2CCC3C1C)C=CC1(O)CC(O)CCC14C (configuration not stated) the results were FH mod 6%[53.3 µM].
`CCOc1ccc2nc(C)cc(Nc3ccccc3OCC)c2c1` gave FH mod -7%, GALC G270D up inactive, OvCa metastasis 4% and GPR32 ag 90*.
Screening COc1cc(-c2nc3sccn3c2Nc2c(C)cccc2C)ccc1O returned FH mod 16µM*, GALC G270D up inactive, OvCa metastasis 9% and GPR32 ag -17.
`CC(C)NCC(O)c1ccc2ccccc2c1` (configuration not stated) gave FH mod -7%[53.3 µM], GALC G270D up inactive and GPR32 ag 68*.

Compound activity as filed in PubChem BioAssay.
